Reference: PubChem BioAssay AID588477 (NMMLSC, 2011)
The source made the active and inactive calls.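 Rule for the calls: active = valid curve fit with half-effect dose at most 10 µM and total binding change across doses of 30 points or more; inactive = the rest.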

test system: Rho wt; assay: inhibitors of Bodipy-GTP binding across eight GTPases, SAR follow-up, selectivity assay for Cdc42 probe extension project, biochemical, round 1 SAR, Mg buffer, multiplex flow cytometry (AID 588477); conditions: GST-GTPase beads; series mostly up to 100 µM

outcome, inactive:
COc1ccc(C2CC(c3ccccc3)=NN2c2ccc(S(N)(=O)=O)cc2)cc1 (stereo not drawn)
O=C(C#Cc1ccccc1)c1cccc([N+](=O)[O-])c1
NS(=O)(=O)c1ccc(N2N=C(c3ccccc3)CC2c2ccccc2)cc1 (stereo not drawn)
